Laboratory results reported in PubChem BioAssay (Tox21).
Records with an inconclusive call do not appear. A number with no mark means an inactive call. Activity calls are given as the source filed them. Calls come from the whole dose curve; as a rule, active = well fitted cell-killing curve with a large enough effect in the repeat runs; inconclusive = weak or mixed curves, or effect the other way; inactive = flat fitted curve, though single readings scatter.

experiment: qHTS RealTime-Glo MT Cell Viability Assay in HEK293 cells - 16 hour (AID 1224872); settings: RealTime-Glo luminescence; series mostly up to 76.8 µM; activity change, negative = cytotoxicity: at the top concentration; note: nearly all actives have a fitted effect of over 50% in size; for activity change, negative = cytotoxicity: top concentration of the series differs between compounds
Text: National Center for Advancing Translational Sciences [NCATS]
NIH Chemical Genomics Center [NCGC]
U.S. Environmental Protection Agency [EPA]
National Institutes of Environmental Health Sciences [NIEHS]
National Toxicology Program [NTP]
U.S. Food and Drug Administration [FDA]
Measure of cell viability is critical in the cell-base assay. Analysis of cell viability is necessary for the characterization of cell responses to cytotoxic drugs and environmental stress. A RealTime-Glo MT Cell Viability Assay to monitor cell viability in real time of continues cell culture during 40 hours of compound treatment was used to screen Tox21 10K library compounds in Hek293 cells. The RealTime-Glo MT Cell Viability Assay is a nonlytic, homogeneous, bioluminescent method to measure cell viability in real time using a simple, plate-based method. The assay involves adding NanoLuc luciferase and a cell-permeant prosubstrate to cells in culture. Viable cells reduce the proprietary prosubstrate to generate a substrate for NanoLuc luciferase. This substrate diffuses from cells into the surrounding culture medium, where it is rapidly used by the NanoLuc Enzyme to produce a luminescent signal. The signal correlates with the number of viable cells, making the assay well suited for cytotoxicity studies.
Tox21 Assay Protocol Summary:
The mixture of Hek293 cell suspension and reagents were dispensed at 600cells/6 ul/well in 1536-well tissue culture treated black solid bottom plates using a Multidrop dispenser. After the assay plates were incubated at a 37 C/5% CO2 incubator for 5 hours, 23 nL of compounds dissolved in DMSO, positive and negative controls was transferred to the assay plate by a pintool work station. The plates were incubated at 37 C for 40 hours. The luminescence intensity were measured at 0h, 8h, 16h, 24h, 32h and 40h time points using ViewLux plate reader during compound treatment.
% is set by controls: 0 for no effect and ±100 for the full control effect; potency is the fitted concentration of half-maximal effect.

Compound	activity change, negative = cytotoxicity	Potency
CCS(=O)(=O)C(C)(C)S(=O)(=O)CC	5.04% [at 35.3 µM]	–
Cc1ncc(CNC(=O)N(CCCl)N=O)c(N)n1	9.74% [at 35.3 µM]	–
CCCSC(=O)N(CCC)CCC	2.18%	–
CC1(C)CON(Cc2ccccc2Cl)C1=O	-0.931%	–
CC(C)[N+](=O)[O-]	-8.52%	–
CC(=O)CC(c1ccc(Cl)cc1)c1c(O)c2ccccc2oc1=O (stereo not given)	-3.91%	–
CCCSP(=O)(OCC)Oc1ccc(Br)cc1Cl (stereo not given)	-17.1% [at 35.3 µM]	–
CC(CCc1ccccc1)NC(C)C(O)c1ccc(O)cc1 (stereo not given)	-15.2% [at 35.3 µM]	–
CCC1(c2ccccc2)C(=O)NC(=O)NC1=O	6.74%	–
COC(=O)c1ccccc1S(=O)(=O)NC(=O)N(C)c1nc(C)nc(OC)n1	4.31%	–
CC1CCC(=O)O1 (stereo not given)	-14.3%	–
O=C(Oc1ccc(Br)cc1)N1CCN2CCC1CC2	-1.15%	–
CCN(Cc1ccc(Cl)nc1)/C(=C/[N+](=O)[O-])NC	3.17% [at 35.3 µM]	–
CCOC(=O)/C=C(C)/C=C/C[C@@H](C)CCCC(C)C	10.3%	–
COC(C)(C)C	9.38%	–
COc1cc(OC)nc(Oc2cccc(Oc3nc(OC)cc(OC)n3)c2C(=O)O)n1	-10.9%	–
c1cc[c]([Hg][c]2ccccc2)cc1	–	34.7 µM (active)
COc1cc(OC)nc(NC(=O)NS(=O)(=O)c2ncccc2C(=O)N(C)C)n1	7.32%	–
C[C@@H]1CN(C2CCC(C#N)(c3ccc(F)cc3)CC2)CC[C@]1(C(=O)O)c1ccccc1 (stereo not given in full)	5% [at 35.3 µM]	–
CNC(=O)Oc1c(C(C)(C)C)cc(C)cc1C(C)(C)C	4.73%	–

Compound	activity change, negative = cytotoxicity	Potency
COc1ccc(C(=O)N2CCCC2=O)cc1	4.98% [at 35.3 µM]	–
COc1cc(OC)nc(Sc2cccc(Cl)c2C(=O)O)n1	9.33%	–
CCOc1nc(C(Cl)(Cl)Cl)ns1	1.26%	–
CCN(CC)c1nc(C)cc(OP(=S)(OC)OC)n1	-16.2%	–
Cc1ccccc1CO[C@@H]1C[C@@]2(C(C)C)CC[C@]1(C)O2	-32.9%	–
CCOC(=O)CP(=O)(OCC)OCC	0.0288%	–
CCCCOC(=O)c1ccccc1N	-4.51%	–
O=C(O)C(Br)CBr (stereo not given)	7.13%	–
ClCCOCOCCCl	-6.12%	–
CCCCC(=O)Cl	-0.465%	–
O=C1OC(c2ccc(O)c(S(=O)(=O)O)c2)(c2ccc(O)c(S(=O)(=O)O)c2)c2c(Br)c(Br)c(Br)c(Br)c21	1.78% [at 35.3 µM]	–
O=c1oc2ccccc2c(O)c1C1CCCc2ccccc21 (stereo not given)	13.2%	–
CN1C[C@@H](NS(=O)(=O)N(C)C)C[C@@H]2c3cccc4c3c(cn4C)C[C@H]21	-4.25% [at 35.3 µM]	–
O=C(N[C@H]1CN2CCC1CC2)c1cc2ccoc2cn1	-1.17%	–
Fc1cc(Br)ccc1CBr	10.9% [at 35.3 µM]	–
CCC/C(=N\OCC)C1=C(O)CC(CC(C)SCC)CC1=O (stereo not given)	-22.7%	–
C[C@H]1CCC[C@H](O)CCCCCc2cc(O)cc(O)c2C(=O)O1	–	34.9 µM (active)
CC(C)CP(=S)(S)CC(C)C	28.8%	–
O=S(=O)(O)C(F)(F)C(F)(F)C(F)(F)C(F)(F)C(F)(F)C(F)(F)F	4.95%	–
O=[N+]([O-])c1ccc2c3c(cccc13)CC2	-0.819%	–
